PubChem BioAssay AID588727 (Southern Research Specialized Biocontainment Screening …, 2011)
Screen size: about 350,000 compounds; about 450 (0.13%) were called active. No rule for the calls is given here. A selection follows. Entries with a potency or affinity are not part of this list.

Experiment: inhibitors of VEEV TC-83 cytopathic effect, confirmation, Vero cells (AID 588727)
Settings: VEEV TC-83 cytopathic effect inhibition, at 20 µM
[1] = stronger effect = higher value unless noted

In the case of `Cc1nn(-c2ccc(C(=O)O)cc2)c(=O)c2ccccc12`, the inhibition [1] is reported as 0.65% (inactive).
In the case of `COc1ccc(CCNC(=O)CSc2nc(=O)[nH]c3c2CCC3)cc1OC`, the inhibition [1] is reported as 0.77% (inactive).
With `COc1ccc(CC(=O)OCC(=O)Nc2ncc(Cl)c(C)c2Cl)cc1` the inhibition [1] was 5.2% (inactive).
In the case of `COc1ccccc1/C=C/C(=O)c1ccccc1`, the inhibition [1] is reported as 26.1% (inactive).
In the case of `COc1ccccc1/C=C/C(=O)c1ccc(Cl)cc1`, the inhibition [1] is reported as “inactive”.
With `COc1ccccc1C(=O)N(Cc1ccco1)C1CCS(=O)(=O)C1` (stereo unspecified) the inhibition [1] was 0.87% (inactive).
With `CCCCNC(=O)[C@@H]1CCCN1S(=O)(=O)c1cccc2cccnc12` the inhibition [1] was “inactive”.
In the case of `O=C(Cc1ccc(NC(=O)C2CCN(C(=O)c3ccccc3)CC2)cc1)Nc1cccc(C(=O)N2CCCC2)c1`, the inhibition [1] is reported as “inactive”.
With `O=C(Nc1cccc2ccccc12)N(c1ccccc1)c1ccccc1` the inhibition [1] was “inactive”.
In the case of `Cc1ccnc(NS(=O)(=O)c2ccc(NC(=O)c3ccc(C)o3)cc2)n1`, the inhibition [1] is reported as 0.84% (inactive).
For `Cc1sc2nc(CN(Cc3cccs3)C(=O)NC3CCCCC3)[nH]c(=O)c2c1C`, the inhibition [1] was 6.2% (inactive).
In the case of `CC[C@@H](C)[C@H](CNC)NC[C@@H](Cc1cccc2ccccc12)NCCc1cccc(C(F)(F)F)c1`, the inhibition [1] is reported as 0% [measured here: 10K pilot screen inhibition, stronger effect = higher value] and the outcome [1] is reported as “inactive”.
With `CNC[C@H](Cc1ccccc1)NC[C@@H](Cc1cccc2ccccc12)NCCc1ccc(C)cc1` the inhibition [1] was “inactive”.
In the case of `COc1ccc(/C=N\NC(=O)c2ccccc2OC)cc1COc1ccccc1C`, the inhibition [1] is reported as 10.1% (inactive).
In the case of `Cc1ccc(-c2nc(SC(C)C(=O)c3c(N)n(C)c(=O)n(C)c3=O)n[nH]2)cc1` (stereo unspecified), the inhibition [1] is reported as 10.2% (inactive).
For `CCC(=O)N1c2ccc(S(=O)(=O)CCC(=O)NCc3cccs3)cc2CC1C` (stereo unspecified), the inhibition [1] was 1.31% (inactive).
With `O=C(NCC(Cl)c1ccc2ccccc2c1)c1c(F)cccc1F` (stereo unspecified) the inhibition [1] was “inactive”.
With `Cc1cc(-c2nnc(SCC(=O)Nc3ccccc3C(F)(F)F)n2N)n[nH]1` the inhibition [1] was 1.16% (inactive).
With `COc1cc(CNCCSc2nnnn2C)cc(Br)c1OCc1ccccc1F` the inhibition [1] was “inactive”.
For `COc1ccc(/C=C/C(=O)c2ccc3ccccc3c2O)cc1CN1CCOCC1`, the inhibition [1] was 2% (inactive).
For `COc1ccc(C(=O)/C=C/c2ccc(OC)c(Cn3nnc4ccccc43)c2)cc1`, the inhibition [1] was 30.9% (inactive).
With `COc1ccc(/C=C/C(=O)c2ccccc2O)cc1CN1CCOCC1` the inhibition [1] was 6.83% (inactive).
For `COc1ccc(/C=C/C(=O)C23CC4CC(CC(C4)C2)C3)cc1CN1CCOCC1`, the inhibition [1] was 6.32% (inactive).
In the case of `CCC1(C)NC(=O)N(CC(=O)NCC(=O)Nc2c(C)cc(C)cc2C)C1=O` (stereo unspecified), the inhibition [1] is reported as “inactive”.
With `O=C(CSc1ncnc2c1cnn2-c1ccccc1)NC1CCCC1` the inhibition [1] was 4.66% (inactive).
In the case of `Cc1nn(-c2ccccn2)c2nc(-c3cccs3)cc(C(=O)NCc3ccco3)c12`, the inhibition [1] is reported as 8.96% (inactive).
With `CCC(=O)N1CCc2cc(S(=O)(=O)N3CCN(c4ccccc4)CC3)ccc21` the inhibition [1] was 0.73% (inactive).
For `CC(C)[C@H](NS(=O)(=O)c1ccccc1)C(=O)OCC(=O)Nc1cccc(S(N)(=O)=O)c1`, the inhibition [1] was 3.51% (inactive).
For `CS(=O)(=O)N1CCN(c2ccc([N+](=O)[O-])c(NCCN3CCOCC3)c2)CC1`, the inhibition [1] was 0.31% (inactive).
For `CC(C)c1ccc(Nc2ncccc2C(=O)O)cc1`, the inhibition [1] was 7.46% (inactive).
For `COc1ccc(Nc2ncccc2C(=O)O)cc1`, the inhibition [1] was “inactive”.
For `CC[C@@]1(C(=O)OC)N[C@H](CN(C)C(=O)Nc2ccc(OC)cc2)[C@@H]2C(=O)N(C)C(=O)[C@@H]21`, the inhibition [1] was “inactive”.
For `COc1ccc(C(=O)CCC(=O)Nc2cccnc2)cc1`, the inhibition [1] was 1.27% (inactive).
With `COc1ccc(Nc2c(-c3ccc(C)cc3)nc3cnccn23)cc1` the inhibition [1] was 2.6% (inactive).
In the case of `CCOC(=O)C1CCCN(c2nnnn2-c2ccccc2)C1` (stereo unspecified), the inhibition [1] is reported as 0.53% (inactive).
For `O=C(CSc1nnc(-c2ccco2)o1)Nc1cccc([N+](=O)[O-])c1`, the inhibition [1] was 1.81% (inactive).
With `O=C(Oc1ccc2ccccc2c1Cl)N1CCCC1` the inhibition [1] was 35.1% (inactive).
With `O=C(Oc1ccc2ccccc2c1Cl)N1CCCCCC1` the inhibition [1] was 2.11% (inactive).
With `CN1CCN(C(=O)CCc2nc3ccccc3c(=O)[nH]2)CC1` the inhibition [1] was 5.24% (inactive).
With `CN(C)C(CNC(=O)CN1C(=O)NC2(CCCC2)C1=O)c1ccccc1` (stereo unspecified) the inhibition [1] was 1.45% (inactive).
With `CCOc1ccc(/C=N/NC(=O)c2ccc(O)cc2)cc1CN1CC2CC(C1)c1cccc(=O)n1C2` (stereo unspecified) the inhibition [1] was 1.76% (inactive).
In the case of `CCc1c(C)sc(NC(=O)c2cccs2)c1C(N)=O`, the inhibition [1] is reported as 0.91% (inactive).
For `CCc1c(C)sc(NC(=O)C2CCCCC2C(=O)O)c1C(N)=O` (stereo unspecified), the inhibition [1] was “inactive”.
With `O=C(O)CSc1nnc(Cc2ccccc2)n1-c1ccccc1` the inhibition (stronger effect = higher value) was 4.71% (inactive) and the inhibition (measured here: 10K pilot screen inhibition, stronger effect = higher value) was 0.6%.
With `COc1ccc(Cl)cc1NC(=O)C(C)N(C)Cc1cccc(Cl)c1Cl` (stereo unspecified) the inhibition [1] was 0.94% (inactive).
For `COc1ccc(C2/C(=C(\O)c3cc(C)ccc3C)C(=O)C(=O)N2CCN(C)C)cc1OC` (stereo unspecified), the inhibition [1] was 0.58% (inactive).
For `O=C(O)CCC(=O)N1CCCC1`, the inhibition [1] was 0.36% (inactive).
In the case of `Nc1ccn([C@H]2CS[C@@H](CO)O2)c(=O)n1`, the inhibition [1] is reported as 1.18% (inactive).
For `CCc1cccc2c(SC(C)C(=O)NCC3CCCO3)nc(-c3ccccc3)nc12` (stereo unspecified), the inhibition [1] was 0.17% (inactive).
With `CC(Sc1ncnc2sc(-c3ccccc3)cc12)C(=O)NCC1CCCO1` (stereo unspecified) the inhibition [1] was 12.6% (inactive).
With `Cc1cccc(NC(=O)NNC(=O)c2sccc2-n2cccc2)c1` the inhibition [1] was 2.59% (inactive).
For `O=C(/C=C/c1c(F)cccc1Cl)Nc1ncccn1`, the inhibition [1] was 7.45% (inactive).
For `O=C(/C=C/c1ccccc1Cl)c1ccc(O)cc1`, the inhibition [1] was 12.4% (inactive).
For `CCCCn1c(N)c(N(Cc2ccccc2OC)C(=O)CCSC)c(=O)[nH]c1=O`, the inhibition [1] was 2% (inactive).
With `Cc1nn(C)cc1/C=N/NC(=S)Nc1ccc(Cl)cc1Cl` the inhibition [1] was 1.88% (inactive).
With `Clc1cccc(-c2noc3ncnc(Nc4ccc5c(c4)OCO5)c23)c1` the inhibition [1] was 1.3% (inactive).
For `O=C(Nc1ccc(N2CCCC2)c(Cl)c1)c1cccnc1`, the inhibition [1] was 9.45% (inactive).
For `O=C(Nc1ccc(N2CCOCC2)c(Cl)c1)c1cccnc1`, the inhibition [1] was 1.94% (inactive).
For `O=C(Nc1ccc(Cl)cc1)c1nc[nH]c1C(=O)NCCN(CCNC(=O)c1[nH]cnc1C(=O)Nc1ccc(Cl)cc1)CCNC(=O)c1[nH]cnc1C(=O)Nc1ccc(Cl)cc1`, the inhibition [1] was 0.19% (inactive).
With `CCCN1C(=O)c2ccccc2NC1c1cc(OC)c(OC)c(OC)c1` (stereo unspecified) the inhibition [1] was “inactive”.
In the case of `CCCN1C(=O)c2ccccc2NC1c1ccc(OC)cc1OC` (stereo unspecified), the inhibition [1] is reported as “inactive”.
With `CCOC(=O)c1c(-c2ccccc2)oc2cc(CN(C)C)c(O)c(CN(C)C)c12` the inhibition [1] was 2.26% (inactive).
For `CC1(C)Cc2[nH]c3ccccc3c2C(C)(C)N1`, the inhibition [1] was 0.1% (inactive).
For `Cc1cccn2cc(COc3cccc([N+](=O)[O-])c3)nc12`, the inhibition [1] was 2.58% (inactive).
With `Cc1cccn2cc(-c3ccccc3)nc12` the inhibition [1] was 5.4% (inactive).
With `Cc1ccc(S(=O)(=O)Oc2ccc(N3C(=O)C4C5CCC(C5)C4C3=O)cc2)cc1` (stereo unspecified) the inhibition [1] was 2.05% (inactive).
In the case of `Cc1ccc2[nH]c3c(=O)n(CC(=O)Nc4ccccc4N4CCN(C)CC4)ncc3c2c1`, the inhibition [1] is reported as 0.06% (inactive).
With `Cc1ccc2oc(=O)c3cnn(CC(=O)N4CCN(c5ccccc5)CC4)c3c2c1` the inhibition [1] was 10.3% (inactive).
With `COc1ccc(C)cc1NC(=O)CCN1CCN(C/C=C/c2ccccc2)CC1` the inhibition [1] was “inactive”.
With `OC1(c2cccs2)CN(c2ccc(Cl)cc2)C2=[N+]1CCCS2` (stereo unspecified) the inhibition [1] was 0.66% (inactive).
In the case of `C[N+]1=C2CCCCCN2C(O)(c2ccccc2)C1` (stereo unspecified), the inhibition [1] is reported as “inactive”.
For `Cc1ccccc1N1CC(O)(c2cccs2)[N+]2=C1CCCC2` (stereo unspecified), the inhibition [1] was 1.35% (inactive).
For `CCc1ccc(N2CC(O)(c3cccs3)[N+]3=C2SCCC3)cc1` (stereo unspecified), the inhibition [1] was 3.66% (inactive).
In the case of `COc1ccc2oc(C(=O)NCC3CCCO3)c(C)c2c1` (stereo unspecified), the inhibition [1] is reported as 5.81% (inactive).
For `COc1ccc(CCNC(=O)CSc2nccc(=O)[nH]2)cc1OC`, the inhibition [1] was “inactive”.
In the case of `COc1ccccc1N/N=C(\C#N)C(=N)N1CCOCC1`, the inhibition [1] is reported as 1.39% (inactive).
With `COc1ccc(Nc2cc(C(=O)NCCCN3CCN(C)CC3)c3ccccc3n2)cc1OC` the inhibition [1] was 0.68% (inactive).
With `COc1ccc(Nc2cc(C(=O)NCCCN3CCN(C)CC3)c3ccccc3n2)cc1` the inhibition [1] was 0.57% (inactive).
For `O=C(NCc1ccccc1Cl)C(=O)NCC(c1ccco1)N1CCOCC1` (stereo unspecified), the inhibition [1] was “inactive”.
With `Cc1ccc(CSCC(=O)Nc2ccccc2F)cc1` the inhibition [1] was 1.09% (inactive).
With `Cc1c(NC(=O)CSCc2ccccc2)cccc1C(=O)O` the inhibition [1] was 0.57% (inactive).
For `COCCCNC(=S)NCCc1ccc(F)cc1`, the inhibition [1] was 0.69% (inactive).
For `COc1ccc(NCC(=O)N/N=C2\CCCC(C)C2)cc1` (stereo unspecified), the inhibition [1] was 0.09% (inactive).
For `C=CCN=c1scc(-c2ccc(F)cc2)n1/N=C/c1ccccn1`, the inhibition [1] was 7.98% (inactive).
In the case of `C=CCN=c1scc(-c2ccccc2)n1/N=C/c1ccccn1`, the inhibition [1] is reported as 12% (inactive).
In the case of `CC(=O)OCC1OC(n2cc(F)c(=O)[nH]c2=O)C(OC(C)=O)C1OC(C)=O` (stereo unspecified), the inhibition [1] is reported as 5.22% (inactive).
For `C[C@H]1O[C@@H](n2cc(F)c(=O)[nH]c2=O)[C@H](O)[C@@H]1O`, the inhibition [1] was 6.89% (inactive).
For `Cc1ccnc(NC(=O)CCC(=O)N(CC(=O)NCc2ccc(F)cc2)CC2CCCO2)c1` (stereo unspecified), the inhibition [1] was 0.42% (inactive).
In the case of `COc1ccccc1-c1cn[nH]c1-c1ccc(OCc2ccc(F)cc2)cc1O`, the inhibition [1] is reported as 3.76% (inactive).
With `OCCOCCNc1ncnc2c1c(-c1ccccc1)cn2-c1ccccc1` the inhibition [1] was 10.9% (inactive).
In the case of `c1ccc(-c2cn(-c3ccccc3)c3ncnc(NCCCN4CCOCC4)c23)cc1`, the inhibition [1] is reported as 9.07% (inactive).
In the case of `COc1ccc(NC(=O)CN2CCCCC2)cc1S(=O)(=O)N1CCCCC1`, the inhibition [1] is reported as 0.88% (inactive).
For `NC(=O)CC(NC(=O)Cc1cccc2ccccc12)c1ccc(NCc2ccc(F)c(F)c2)c([N+](=O)[O-])c1` (stereo unspecified), the inhibition [1] was 0.49% (inactive).
With `CNC(=O)/C(C#N)=C/c1cn(CC(=O)OC)c2ccccc12` the inhibition [1] was 0.69% (inactive).
